The panel holds about 83,000 compounds, 20% with a hit somewhere; the sample as a whole holds those more often.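 A percent growth of 40 corresponds to 60% growth inhibition; 0 means no net growth; -100 means all cells died. Active threshold: below 10.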 Values without a mark were called inactive. Active and inactive are the calls of the source.

The subject of this assay is HL-60(TB) leukemia. Briefly: NCI-60 one-dose screen, 48 h (100 = growth as untreated, 0 = no growth, -100 = all killed). The conditions noted are these: 10 µM unless noted.
As for `Cc1nc2sc(C(=O)Nc3ccccc3Cl)c(N)c2cc1C(C)O` (stereo not given), the growth was 58.8%. Take `COc1cc(-c2ccc(NC(=O)NC3CC3)c(OC)c2)ccc1NC(=O)NC1CC1`: the growth was 43.6%.

Regarding `COC(=O)/C(CCC=C(C)C)=C1\[C@@H](OC(C)=O)C[C@@]2(C)[C@H]1C/C(=N/O)[C@H]1[C@@]3(C)CC/C(=N\O)[C@@H](C)[C@@H]3CC[C@@]12C`, the growth is 89.3%. On to `O=C(Nc1ncc(Cc2cc(C(F)(F)F)ccc2Cl)s1)C(=S)N1CCOCC1`, for which the growth is 98.1%.

Take `Cc1cc(C2(c3ccc(O)c(C)c3)OS(=O)(=O)c3ccccc32)ccc1O`: the growth was 79%. With `CC(O)CCNC(c1ccccc1)C(O)c1ccccc1` (stereo not given) the figure was 102%; with `Cc1cccc(NC(=O)CSc2nc3ccccc3[nH]2)c1`, 101%.

As to `Nc1nc(SN=Nc2ccc(S(N)(=O)=O)cc2)c2[nH]cnc2n1`, the growth was -16% (active). With `Cc1cc(C(=O)O)c(C)n1-c1cccc(C(=O)O)c1`, the growth is 56.2%. The value for `CCCCn1c(=O)c(-c2cc(-c3ccc(Cl)cc3)nc(-c3ccc(Cl)cc3)c2)cc2cc(C)ccc21` was 100%; that for `C[n+]1ccc(C#N)c2ccccc21` was 70.3%.

Regarding `CN(C)CCn1c2ccc(Br)cc2c2nc3ccccc3nc21`, the growth was 26.2%. Take `CN(C)C(=O)OCc1ccc2c(Cl)cc(Cl)c(O)c2n1`: the growth was 18.8%. Take `N#Cc1nnn(-c2ccc(S(N)(=O)=O)cc2)c1NC(=O)CCl`: the growth was 77.5%. As to `Cc1cccc(C[C@H](NC(=O)Nc2ccc(Cl)cc2F)C(=O)N[C@@H]2C(=O)N3C[C@H](O)C[C@H]3C(=O)N3CCCC[C@H]3C(=O)N[C@@H](C)C(=O)N3C[C@H](C)C[C@H]3C(=O)O[C@H]2C)c1`, the growth is 6.77% (active).
